SARS PLpro yeast = inhibitors of SARS-CoV papain-like protease in yeast. S. cerevisiae expressing SARS-CoV PLpro, growth rescue. Potency, µM (highest dose often 32.9 µM), hits mostly activators. actives 0.19% (n = 330,000). AID 485353; note: nearly all actives have a fitted effect of over 55% in size
Shiga inhibitor = inhibitors of Shiga toxin in Vero cells. Vero cells, Shiga toxin protein synthesis inhibition reporter. inhibition, % at 38.7 µM. actives 9.2% (n = 290,000). AID 2315; in the data active = inhibition mostly above about 28%, no sharp cut-off; inactive = mostly below about 43%
NS1 function inh = blocks influenza NS1 protein function | Potency, µM (top dose mostly 46.1 µM) | actives 0.4% (n = 270,000); note: actives are rising curves; nearly all actives have a fitted effect of over 50% in size
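In this qHTS, NS1 from influenza A is expressed in budding yeast, where it slows growth. Cells are switched from glucose to 2% galactose medium (pH 6.0, -URA), treated with compound, and growth recovery is read at OD600.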
CHX counter = counter-screen hit for Shiga toxin inhibitors, cycloheximide. cell reporter, cycloheximide protein synthesis inhibition counterscreen. max response, %. actives 12% (n = 300,000); in the data active = max response mostly above about 13%, no sharp cut-off; inactive = mostly below about 14%; note: read at 38.3 µM for the half of the compounds with a filed dose
NS1 inh valid = validation of influenza NS1 protein function inhibitors | shares compounds with NS1 function inh | influenza NS1 function cell assay, 15-point titration | 1,400 tested, under 10 active | activity change, negative = inhibition, % at 32.9 µM
Numbers stand for hits. Rows were chosen to be rich in hits. Some 12% of all compounds tested hit in one or more screens of this group. Unless noted, calls come from the whole dose curve.

Results for O=C(CCC1CCCC1)N1CCN(S(=O)(=O)c2ccc(Br)cc2)CC1 ?
SARS PLpro yeast: inactive

Results for O=C1C2CCCN2C(c2cccnc2)N1c1cccc(Cl)c1 (centres undefined) ?
SARS PLpro yeast: inactive; Shiga inhibitor: inactive; NS1 function inh: 3.5µM; CHX counter: inactive; NS1 inh valid: inactive

Results for Cc1onc(-c2ccccc2)c1C(=O)Nc1cccc(S(=O)(=O)N2CCCCC2)c1 ?
SARS PLpro yeast: inactive

Results for COc1ccc(-c2c(NC(=O)c3ccco3)oc3ccccc3c2=O)cc1OC ?
SARS PLpro yeast: inactive; Shiga inhibitor: inactive; NS1 function inh: inactive; CHX counter: inactive

How did O=C(Nc1ccc(Cl)c(Cl)c1)Nc1cc(S(=O)(=O)N2CCOCC2)ccc1N1CCCC1 do in these assays?
SARS PLpro yeast: inconclusive; Shiga inhibitor: inactive; NS1 function inh: 11µM; CHX counter: inactive; NS1 inh valid: inactive

What do the screens show for `O=C(C1CCN(S(=O)(=O)c2cccc3nsnc23)CC1)N1CCCCC1`?
SARS PLpro yeast: inactive; Shiga inhibitor: inactive; NS1 function inh: inactive; CHX counter: inactive

How did CCOc1ccc(NC(=O)COc2nsnc2N2CCOCC2)cc1 do in these assays?
SARS PLpro yeast: inactive; Shiga inhibitor: inactive; CHX counter: inactive

Results for CC(=O)Nc1nc(C)c(-c2csc(Nc3ccc(O)cc3)n2)s1 ?
SARS PLpro yeast: inactive; Shiga inhibitor: inactive; NS1 function inh: 3.2µM; CHX counter: 15; NS1 inh valid: inactive

What do the screens show for `COC(=O)c1cc(NC(=O)c2cc(C(C)(C)C)nn2Cc2ccc(F)cc2)ccc1N1CCOCC1`?
SARS PLpro yeast: inactive; Shiga inhibitor: inactive; NS1 function inh: inconclusive; CHX counter: inactive; NS1 inh valid: inactive

Results for Cc1ccc(S(=O)(=O)N(C)C)cc1-n1c(SCC(=O)Nc2ccc(F)cc2)nc2ccccc2c1=O ?
SARS PLpro yeast: inactive; Shiga inhibitor: inactive; NS1 function inh: 12.6µM; CHX counter: inactive; NS1 inh valid: inactive

Results for COc1ccc(Cl)cc1NC(=O)COc1ccc(S(=O)(=O)N2CCOCC2)cc1C ?
SARS PLpro yeast: inactive; Shiga inhibitor: inactive; NS1 function inh: inactive; CHX counter: inactive

Results for CCN(CC)Cc1c(C(=O)N/N=C/c2cccs2)nnn1-c1nonc1N ?
SARS PLpro yeast: inactive; Shiga inhibitor: inactive; NS1 function inh: inactive; CHX counter: inactive

Results for Fc1ccc(NC(=S)NCCN2CCOCC2)cc1 ?
SARS PLpro yeast: inactive; Shiga inhibitor: inactive; NS1 function inh: inactive; CHX counter: inactive

Results for CC1CC1C(=O)OCC(=O)NNC(=O)c1ccc([N+](=O)[O-])cc1 (centres undefined) ?
SARS PLpro yeast: inactive

How did Cc1nc2nc(CSc3nnc(C)s3)cc(=O)n2[nH]1 do in these assays?
SARS PLpro yeast: inactive; Shiga inhibitor: inactive; NS1 function inh: 7.9µM; CHX counter: inactive; NS1 inh valid: inactive

How did Cc1cccn2cc(-c3ccc(S(=O)(=O)N4CCCCC4)cc3)nc12 do in these assays?
SARS PLpro yeast: inactive; Shiga inhibitor: inactive; NS1 function inh: inactive; CHX counter: inactive

How did CCN1CCN(Cc2c(O)ccc3c2O/C(=C\C=C\c2ccccc2)C3=O)CC1 do in these assays?
SARS PLpro yeast: inactive; Shiga inhibitor: inactive; NS1 function inh: 10µM; CHX counter: 33.2; NS1 inh valid: inactive

What do the screens show for `Cc1ccc(S(=O)(=O)N2CCC(C(=O)OCCOc3cccc(C)c3)CC2)cc1`?
SARS PLpro yeast: inactive

What do the screens show for `COc1ccc(CN2CCNC(=O)C2CC(=O)NCc2csc(C)n2)c(F)c1` (centres undefined)?
SARS PLpro yeast: inactive; Shiga inhibitor: inactive; NS1 function inh: inactive; CHX counter: inactive

Results for Cc1cc(=O)oc2c(OS(C)(=O)=O)c(OS(C)(=O)=O)ccc12 ?
NS1 function inh: inactive

Results for CC(C)(C)OC(=O)N1CCC(CC2CC(c3cccc(Br)c3)=NO2)(C(=O)NCC2CCCCC2)CC1 (centres undefined) ?
SARS PLpro yeast: inactive; Shiga inhibitor: inactive; NS1 function inh: inconclusive; CHX counter: 13; NS1 inh valid: inactive

How did O=C1C2CCC(C2)[C@@H]2CCCCN12 (some centres undefined) do in these assays?
Shiga inhibitor: inactive; CHX counter: inactive

Results for CCC(CC)C(=O)NCc1ccccc1OC ?
SARS PLpro yeast: inactive; Shiga inhibitor: inactive; NS1 function inh: inactive; CHX counter: inactive

Results for CCS(=O)(=O)c1nnnn1-c1ccccc1S(C)(=O)=O ?
SARS PLpro yeast: inactive; Shiga inhibitor: inactive; NS1 function inh: 14µM; CHX counter: inactive; NS1 inh valid: inactive
